Data as given in the supplement of paper PMC12067093, “Discovery and optimisation of a covalent ligand for TRIM25 and its application to targeted protein ubiquitination” (Chemical Science, 2025).
Targets with the largest changes are over-represented here; the source holds about 21,000 in all.

Compound: CC1Cc2ccccc2N1C(=O)C1CCCN(C1)C(=O)CCl (mixture of isomers) [TRIM25 ligand 11 (diastereomer mixture)]
Experiment: probe-labelled cysteine peptide fold change vs DMSO (competition) (log2 fold change); higher = less target engagement (more negative = stronger competition)
Conditions: THP-1, incubation time: 4 h
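Further: competitive chemoproteomic profiling in live THP-1 cells with an iodoacetamide desthiobiotin (IA-DTB) probe, comparing probe-labelled peptide intensities in compound-treated cells against DMSO-treated controls.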

UniProt Q9BZL4, sequence (Q9BZL4 whole entry, looked up): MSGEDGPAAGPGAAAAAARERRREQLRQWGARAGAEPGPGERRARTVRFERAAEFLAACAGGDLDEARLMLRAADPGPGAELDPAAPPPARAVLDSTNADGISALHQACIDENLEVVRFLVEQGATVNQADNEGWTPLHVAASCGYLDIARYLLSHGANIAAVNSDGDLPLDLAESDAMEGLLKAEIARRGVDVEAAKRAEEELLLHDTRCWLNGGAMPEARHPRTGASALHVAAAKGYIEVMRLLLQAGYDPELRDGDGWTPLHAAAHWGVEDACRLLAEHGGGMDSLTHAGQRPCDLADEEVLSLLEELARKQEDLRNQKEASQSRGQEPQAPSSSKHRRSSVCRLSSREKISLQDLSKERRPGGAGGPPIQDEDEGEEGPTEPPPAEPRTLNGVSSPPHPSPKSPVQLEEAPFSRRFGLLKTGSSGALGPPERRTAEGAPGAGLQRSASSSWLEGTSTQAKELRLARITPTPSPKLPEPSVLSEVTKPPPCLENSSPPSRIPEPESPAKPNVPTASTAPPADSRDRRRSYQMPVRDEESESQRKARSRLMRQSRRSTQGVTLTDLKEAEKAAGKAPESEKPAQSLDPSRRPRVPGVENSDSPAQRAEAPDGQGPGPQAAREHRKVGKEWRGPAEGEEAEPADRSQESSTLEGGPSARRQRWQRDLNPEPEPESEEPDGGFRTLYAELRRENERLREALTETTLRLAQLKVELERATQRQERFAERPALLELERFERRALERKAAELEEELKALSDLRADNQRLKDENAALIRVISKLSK
UniProt Q9UIL8, sequence (Q9UIL8 whole entry): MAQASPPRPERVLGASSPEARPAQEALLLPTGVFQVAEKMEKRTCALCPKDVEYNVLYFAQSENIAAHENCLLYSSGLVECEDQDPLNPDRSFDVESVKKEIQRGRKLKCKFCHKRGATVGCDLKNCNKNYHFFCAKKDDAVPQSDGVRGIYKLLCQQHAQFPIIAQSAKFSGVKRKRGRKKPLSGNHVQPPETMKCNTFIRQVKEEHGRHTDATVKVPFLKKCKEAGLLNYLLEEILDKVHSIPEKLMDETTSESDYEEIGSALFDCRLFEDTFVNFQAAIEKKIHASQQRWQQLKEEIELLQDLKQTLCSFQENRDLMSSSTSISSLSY
UniProt Q99570, sequence (Q99570 whole entry, looked up): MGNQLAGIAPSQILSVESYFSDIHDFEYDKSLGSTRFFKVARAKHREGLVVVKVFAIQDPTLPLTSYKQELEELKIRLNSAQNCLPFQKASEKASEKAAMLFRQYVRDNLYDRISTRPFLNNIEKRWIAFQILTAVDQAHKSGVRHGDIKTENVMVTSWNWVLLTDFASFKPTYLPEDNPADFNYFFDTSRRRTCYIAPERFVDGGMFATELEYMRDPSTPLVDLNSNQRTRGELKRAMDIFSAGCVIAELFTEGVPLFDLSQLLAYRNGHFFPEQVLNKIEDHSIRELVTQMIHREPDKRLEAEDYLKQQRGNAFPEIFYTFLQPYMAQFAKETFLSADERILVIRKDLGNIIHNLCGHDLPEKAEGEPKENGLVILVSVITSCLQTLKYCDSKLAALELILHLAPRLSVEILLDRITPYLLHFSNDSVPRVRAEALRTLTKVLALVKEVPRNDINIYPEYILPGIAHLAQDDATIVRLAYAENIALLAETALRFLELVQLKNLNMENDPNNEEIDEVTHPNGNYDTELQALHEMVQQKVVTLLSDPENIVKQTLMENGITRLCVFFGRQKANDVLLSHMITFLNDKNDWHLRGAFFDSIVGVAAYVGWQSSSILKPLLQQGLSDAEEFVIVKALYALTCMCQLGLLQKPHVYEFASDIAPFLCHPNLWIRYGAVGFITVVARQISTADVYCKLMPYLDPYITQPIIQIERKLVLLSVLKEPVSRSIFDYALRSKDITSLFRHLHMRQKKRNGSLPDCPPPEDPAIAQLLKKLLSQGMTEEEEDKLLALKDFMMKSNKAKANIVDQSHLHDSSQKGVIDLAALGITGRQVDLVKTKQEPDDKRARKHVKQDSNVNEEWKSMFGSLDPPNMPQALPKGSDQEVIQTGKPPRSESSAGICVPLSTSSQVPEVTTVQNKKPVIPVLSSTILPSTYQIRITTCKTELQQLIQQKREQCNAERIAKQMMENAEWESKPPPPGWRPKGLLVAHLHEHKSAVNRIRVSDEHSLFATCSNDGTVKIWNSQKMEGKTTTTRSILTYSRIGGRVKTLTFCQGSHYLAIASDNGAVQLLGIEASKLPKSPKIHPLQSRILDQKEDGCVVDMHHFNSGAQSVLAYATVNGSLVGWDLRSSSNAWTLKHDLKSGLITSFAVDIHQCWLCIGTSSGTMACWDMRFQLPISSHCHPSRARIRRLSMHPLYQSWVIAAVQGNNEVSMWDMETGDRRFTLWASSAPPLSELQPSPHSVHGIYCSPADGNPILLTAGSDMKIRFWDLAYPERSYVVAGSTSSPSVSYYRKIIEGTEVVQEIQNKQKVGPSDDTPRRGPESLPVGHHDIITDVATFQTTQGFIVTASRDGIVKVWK
UniProt O15160, sequence (O15160 whole entry, looked up): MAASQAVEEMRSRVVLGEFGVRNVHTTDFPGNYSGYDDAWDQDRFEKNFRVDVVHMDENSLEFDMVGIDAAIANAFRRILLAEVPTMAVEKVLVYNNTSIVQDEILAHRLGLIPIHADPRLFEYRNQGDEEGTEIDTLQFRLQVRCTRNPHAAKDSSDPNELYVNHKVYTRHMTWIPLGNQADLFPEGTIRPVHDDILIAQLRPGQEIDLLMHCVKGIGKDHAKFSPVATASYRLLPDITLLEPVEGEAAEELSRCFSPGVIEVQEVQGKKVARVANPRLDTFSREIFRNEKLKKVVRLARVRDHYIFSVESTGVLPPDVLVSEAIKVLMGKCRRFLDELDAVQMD
UniProt P12955, sequence (P12955 whole entry, looked up): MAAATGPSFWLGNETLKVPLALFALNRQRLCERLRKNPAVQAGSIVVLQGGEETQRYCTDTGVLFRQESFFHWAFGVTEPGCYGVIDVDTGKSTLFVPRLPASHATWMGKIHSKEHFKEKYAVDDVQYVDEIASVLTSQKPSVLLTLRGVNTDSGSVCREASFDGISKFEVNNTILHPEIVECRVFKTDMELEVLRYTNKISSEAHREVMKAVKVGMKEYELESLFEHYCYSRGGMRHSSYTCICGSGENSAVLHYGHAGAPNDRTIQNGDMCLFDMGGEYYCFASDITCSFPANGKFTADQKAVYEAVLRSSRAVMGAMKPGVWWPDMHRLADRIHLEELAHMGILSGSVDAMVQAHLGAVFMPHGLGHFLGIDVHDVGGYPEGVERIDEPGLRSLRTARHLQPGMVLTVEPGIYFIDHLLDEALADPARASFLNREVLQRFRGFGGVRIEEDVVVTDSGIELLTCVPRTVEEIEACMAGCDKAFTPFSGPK

Target | probe-labelled cysteine peptide fold change (10 µM) | probe-labelled cysteine peptide fold change (50 µM)
PIK3R4_Q99570_955_EQCNAER (UniProt Q99570) | -0.0631 | -0.105
PECAM1_P16284_109_CTVIVNNK (UniProt P16284) | 0.126 | 0.476
PPP1R12C_Q9BZL4_297_LLAEHGGGMDSLTHAGQRPCDLADEEVLSLLEELAR (UniProt Q9BZL4) | 0.136 | -0.278
POLR1C_O15160_214_PVHDDILIAQLRPGQEIDLLMHCVK (UniProt O15160) | -0.00122 | -0.0368
PEPD_P12955_158_GVNTDSGSVCR (UniProt P12955) | 0.0721 | -0.0568
PHF11_Q9UIL8_135_NYHFFCAK (UniProt Q9UIL8) | -0.0148 | 0.156
